Reference: PubChem BioAssay
Where “and” joins values, the source holds several entries; their conditions need not be identical. Equal entries are not always repeated. Calls of active or inactive are those of the source.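 Rule for the calls, unless noted: active = compounds whose cell count with miR-34 switched on is under 0.7 times the count with it off; inactive = the rest.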 Where a SMILES comes first, the peptide text is derived from it. The star is where a group is joined. Cbz = O=C(OCc1ccccc1)*

Assays:
[1] = viability loss with induced miR-34 in A549 – imaging, A549 dox-inducible miR-34, nuclei and caspase counts, primary screen (AID 1347080); settings: A549 miR-34 inducible, Hoechst nuclei count, 48 h
[2] = MELAS cybrid and Rieske KO viability enhancers – cell-based, MELAS cybrids, Rieske KO mouse fibroblasts, CellTiter-Glo, primary screen (AID 1508586;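 active = mean z-score across replicates of 1.96 or higher in either the MELAS or the Rieske mutant cell line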;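 note: z relative to plate mean and SD of compound and empty wells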); settings: low glucose
[3] = stronger effect = lower value, cell number ratio, induced over uninduced
[4] = measured here: relative caspase fold change +Dox/-Dox
[5] = measured here: total cells with miR-34 induction, stronger effect = lower value
[6] = measured here: total cells without miR-34 induction
[7] = MELAS cybrid survival, CellTiter-Glo 48 h, stronger effect = higher value
[8] = Rieske KO mouse fibroblast survival, CellTiter-Glo 72 h
Note: test concentration not given here.

Row | SMILES | fold change [1, 3] | fold change [1, 4] | cell count [1, 5] | cell count [1, 6] | z-score [2, 7] | z-score [2, 8]
1 | CCn1c(N)c(C(=O)NC)c(=O)c2ccc(C#C[C@@](C)(O)COC)nc21 | 0.913 (inactive) | 0.578 | 6630 | 7260 | -0.356 (inactive) | -0.157
2 | CC(C)CC(C=O)NC(=O)C(CC(C)C)NC(=O)C(CC(C)C)NC(=O)OCc1ccccc1 (stereo not drawn) (Cbz-Leu-Leu-Leu-aldehyde; configuration not given here) | 0.872 (inactive) | 0.735 | 2300 | 2640 | -0.114 (inactive) | -3.43
3 | Cn1cc(-c2[nH]c3cc(NC(=O)C(N)C4CCCCC4)cc4c3c2C=NNC4=O)cn1 (stereo not drawn) | 0.983 (inactive) | 1.09 | 2060 | 2100 | 0.356 (inactive) | -0.0626
4 | COC(=O)NC(C(=O)NC(Cc1ccccc1)C(O)CN(Cc1ccc(-c2ccccn2)cc1)NC(=O)C(NC(=O)OC)C(C)(C)C)C(C)(C)C (stereo not drawn) | 0.891 (inactive) | 0.981 | 6490 | 7280 | -0.349 (inactive) | 0.446
5 | CC(=Cc1ccc(C(=O)O)cc1)c1ccc2c(c1)C(C)(C)CCC2(C)C | 0.986 (inactive) | 0.781 | 8250 | 8370 | -0.023 (inactive) | -0.2
6 | C=C1CCC(O)CC1=CC=C1CCC[C@@]2(C)[C@H]1CC[C@H]2C(C)CCCC(C)(C)O (stereo partly drawn) | 0.933 (inactive) | 0.682 | 7650 | 8200 | -0.475 (inactive) | 0.00368
7 | CC(C)c1onc(-c2c(Cl)cccc2Cl)c1COc1ccc(C=Cc2cccc(C(=O)O)c2)c(Cl)c1 | 0.901 (inactive) | 1.37 | 7080 | 7860 | 0.359 (inactive) | -0.609
8 | C[C@]12CC[C@H]3c4ccc(OC(=O)c5ccccc5)cc4CC[C@H]3[C@@H]1CCC2O (stereo partly drawn) | 0.921 (inactive) | 0.673 | 8340 | 9050 | -0.15 (inactive) | -0.151
9 | O=C(CCc1ccc(O)cc1)c1c(O)cc(O)cc1OC1OC(CO)C(O)C(O)C1O (stereo not drawn) | 0.988 (inactive) | 0.673 | 10200 | 10400 | -0.378 (inactive) | 0.518
10 | CC(C)CC(NC(=O)CNC(=O)c1cc(Cl)ccc1Cl)B(O)O (stereo not drawn) | 0.948 (inactive) | 1.44 | 1800 | 1900 | -0.0464 (inactive) | -3.37
11 | CC(C)(CO)c1cc2cc(NC(=O)C3(c4ccc5c(c4)OC(F)(F)O5)CC3)c(F)cc2n1CC(O)CO (stereo not drawn) | 0.912 (inactive) | 1.56 | 8420 | 9220 | -0.252 (inactive) | -0.139
12 | OCC1OC(Oc2ccc(O)cc2)C(O)C(O)C1O (stereo not drawn) | 0.859 (inactive) | 1.01 | 7730 | 9000 | -0.228 (inactive) | 0.468
13 | Cc1nc(N(C)C(=O)Cc2ccc(-c3ccccn3)cc2)sc1S(N)(=O)=O | 0.911 (inactive) | 0.414 | 7530 | 8270 | -0.339 (inactive) | -0.561
14 | O=C(NCc1ccc(Oc2ccccc2)cc1)c1nc(-c2cc(Br)c(O)c(Br)c2)no1 | 0.903 (inactive) | 0.842 | 7380 | 8170 | -0.2 (inactive) | -0.275
15 | N#CCC(C1CCCC1)n1cc(-c2ncnc3[nH]ccc23)cn1 (stereo not drawn) | 1.03 (inactive) and 0.94 (inactive) | 0.563 and 1.09 | 8730 and 7580 | 8490 and 8060 | -0.347 (inactive) and -0.642 (inactive) | 0.0258 and -0.766
16 | CC1(C)SC2C(NC(=O)C(NC(=O)N3CCNC3=O)c3ccccc3)C(=O)N2C1C(=O)O (stereo not drawn) | 0.905 (inactive) | 1.06 | 8030 | 8880 | -0.162 (inactive) | -0.16
17 | Cn1nc(C(C)(C)C)cc1C(=O)NC(Cc1cccc(Cl)c1)C(=O)NCC#N (stereo not drawn) | 0.927 (inactive) | 0.462 | 7540 | 8140 | 0.131 (inactive) | 0.0966
18 | CCC1OC(=O)CC(O)C(C)C(OC2OC(C)C(O)C(N(C)C)C2O)C(CCN2CC(C)CC(C)C2)CC(C)C(=O)C=CC(C)=CC1COC1OC(C)C(O)C(OC)C1OC (stereo not drawn) | 0.924 (inactive) | 0.808 | 8240 | 8920 | -0.194 (inactive) | -0.165
19 | O=C(NCc1cccc(O)c1)Nc1nc(-c2ccncc2)cs1 | 0.899 (inactive) | 0.419 | 2990 | 3330 | 0.152 (inactive) | -1.61

Row | SMILES | fold change [1, 3] | fold change [1, 4] | cell count [1, 5] | cell count [1, 6] | z-score [2, 7] | z-score [2, 8]
20 | Cc1ccc(CNc2ncnc3ccc(-c4ccc(CO)o4)cc23)o1 | 0.916 (inactive) | 0.52 | 7510 | 8210 | -0.414 (inactive) | 0.153
21 | C=C1C(=CC=C2CCC[C@]3(C)C(C(C)CCCC(C)C)CC[C@@H]23)CC(O)CC1O (stereo partly drawn) | 0.908 (inactive) | 0.753 | 6380 | 7020 | 0.162 (inactive) | 0.335
22 | CC1O[C@@H](OC2C(O)C[C@H](OC3C(O)C[C@H](OC4CC[C@@]5(C)[C@H](CC[C@@H]6[C@H]5CC(O)[C@]5(C)C(C7=CC(=O)OC7)CC[C@]65O)C4)OC3C)OC2C)CC(O)C1O (stereo partly drawn) | 0.837 (inactive) | 0.829 | 400 | 478 | 0.348 (inactive) | -0.197
23 | CC(C)N(CCCNC(=O)Nc1ccc(C(C)(C)C)cc1)CC1OC(n2cc(Br)c3c(N)ncnc32)C(O)C1O (stereo not drawn) | 0.844 (inactive) | 1.16 | 7150 | 8480 | -0.128 (inactive) | -0.178
24 | CN(CC1COCCO1)S(=O)(=O)Nc1ccc2ccc3ncc(-c4cnn(C)c4)cc3c(=O)c2c1 (stereo not drawn) | 0.745 (inactive) | 1.24 | 3290 | 4410 | 4.55 (active) | 2.15
25 | O=C(NN=Cc1ccc(O)c(O)c1)c1cc2ccccc2cc1O | 0.949 (inactive) | 0.497 | 8120 | 8550 | -0.481 (inactive) | 0.559
26 | CC(=O)O[C@@]1(C(C)=O)CC[C@H]2[C@@H]3CC(C)C4=CC(=O)CC[C@]4(C)[C@@H]3CC[C@@]21C (stereo partly drawn) | 0.92 (inactive) | 0.806 | 7550 | 8200 | -0.365 (inactive) | -0.106
27 | CC(=O)c1cc([N+](=O)[O-])c(Sc2cccc(Cl)c2Cl)s1 | 0.882 (inactive) | 0.345 | 7980 | 9050 | -0.31 (inactive) | 0.849
28 | CC(CNC(=O)c1cccnc1)NC(=O)c1cccnc1 (stereo not drawn) | 0.92 (inactive) | 1.03 | 9140 | 9930 | -0.163 (inactive) | -0.298
29 | N=c1ccn2c(n1)OC1C(O)C(CO)OC12 (stereo not drawn) | 1.07 (inactive) | 0.814 | 2350 | 2200 | 0.074 (inactive) | 0.000793
30 | CCC(Nc1ncnc2nc[nH]c12)c1nc2cccc(F)c2c(=O)n1-c1ccccc1 (stereo not drawn) | 0.873 (inactive) | 0.869 | 6860 | 7860 | -0.15 (inactive) | 0.351
31 | O=S(=O)(NCCNCC=Cc1ccc(Br)cc1)c1cccc2cnccc12 | 0.834 (inactive) | 0.904 | 8100 | 9710 | -0.305 (inactive) | 0.0221
32 | CCN1CC(C)n2c(c(O)c3c(=O)n(Cc4ccc(F)c(Cl)c4)nc(C(=O)NC)c32)C1=O (stereo not drawn) | 1.07 (inactive) | 0.451 | 7640 | 7150 | -0.423 (inactive) | 0.325
33 | CCOC(=O)Nc1cc(-c2ccc(C)c(NS(C)(=O)=O)c2)nn2c(C)nnc12 | 1.01 (inactive) | 0.716 | 4010 | 3970 | -0.585 (inactive) | -4.44
34 | CCc1ccc(C=C2SC(=S)NC2=O)cc1 | 0.911 (inactive) | 0.424 | 7750 | 8500 | -0.119 (inactive) | 0.267
35 | O=C(C=Cc1ccccc1)NC(NC(=S)Nc1cccc2cccnc12)C(Cl)(Cl)Cl (stereo not drawn) | 0.979 (inactive) | 0.343 | 6780 | 6920 | -0.276 (inactive) | 0.21
36 | CCC(=O)O[C@@]1(C(=O)SCF)C(C)C[C@H]2[C@@H]3CC(F)C4=CC(=O)C=C[C@]4(C)[C@]3(F)C(O)C[C@@]21C (stereo partly drawn) | 0.849 (inactive) | 1.14 | 4990 | 5880 | -0.525 (inactive) | -0.481
37 | CCOC(=O)N1c2ccc(C(F)(F)F)cc2C(N(Cc2cc(C(F)(F)F)cc(C(F)(F)F)c2)C(=O)OC)CC1CC (stereo not drawn) | 0.939 (inactive) | 0.794 | 8370 | 8920 | -0.304 (inactive) | 0.988
38 | CN(C)CCC=C1c2ccccc2Sc2ccc(Cl)cc21 | 1.02 (inactive) | 0.667 | 7540 | 7420 | -0.469 (inactive) | -0.0938
